For eight molecules, outcome and AC50 results are on record in PubChem BioAssay (EPA / NIEHS).

SMILES strings stand for the structures. Calls of active or inactive are those of the source. How the source made its calls: active means hit-call score of the fitted dose curve at least 0.9, where 1 is the maximum; inactive means score below 0.9.

The nature of experiment [1]: APR_HepG2_NuclearSize_24hr: Apredica 24-hour HepG2 Assay for Nuclear Size (AID 2282907). As to conditions: high-content imaging, actives raise or lower the signal. Put shortly: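 HepG2, 24 hr dosing, 10-pt 0.39–200 uM, duplicates, 0.5% DMSO final; 3.7% formaldehyde fix, 0.5% Triton X-100; Hoechst 33342 nuclear stain; ArrayScan HCS, Cell Cycle analysis → nuclear size; bidirectional fit vs DMSO.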

A short description of experiment [2]: APR_HepG2_CellLoss_24hr: Apredica 24-hour HepG2 Assay for Cell Loss (AID 2282908).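 On AC50: fit in both directions so a hit may be cell loss or gain.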 Conditions: high-content imaging. Put shortly:
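10-pt dose, 0.39–200 uM, n=2/plate; DMSO 0.5% v/v final as negative control. Fix 3.7% formaldehyde 30 min RT, permeabilize 0.5% Triton X-100, stain Hoechst 33342 2 ug/mL, image 20x. Nuclear count, bidirectional fit vs DMSO.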

A short description of experiment [3]: APR_HepG2_MicrotubuleCSK_24hr: Apredica 24-hour HepG2 Assay for Microtubule CSK Stabilty (AID 2282909). Conditions: HepG2 microtubule cytoskeleton imaging, actives raise or lower the signal. Put shortly:
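Human liver HepG2, 24 h dosing, 0.39–200 uM ×10 conc, dup, 0.5% DMSO. 3.7% formaldehyde fix, 0.5% Triton perm, anti-alpha-tubulin (1:200)/Cy5 secondary + Hoechst. HCS imaging, 6 fields/well; gain/loss fit vs DMSO.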

Experiment [4] is described as follows: APR_HepG2_MitoticArrest_24hr: Apredica 24-hour HepG2 Assay for Mitotic Arrest (AID 2282910). Conditions: high-content imaging, actives raise or lower the signal. Put shortly:
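HepG2 cells, 24 h exposure at 0.39-200 uM (10 concentrations, duplicate, 0.5% DMSO). Fixed, stained for phospho-histone H3 with Hoechst; imaged by high-content microscopy, bidirectional fit versus DMSO.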

A short description of experiment [5]: APR_HepG2_MitoMembPot_24hr: Apredica 24-hour HepG2 Assay for Mitochondrial Membrane Potential (AID 2282911). As to conditions: imaging, actives raise or lower the signal. Put shortly:
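HepG2 cells exposed 24 h to 0.39–200 uM compounds in duplicate, 0.5% v/v DMSO final. MitoTracker Red CMXRos 250 nM loaded 30 min before formaldehyde fixation; high-content imaging at 20x, bidirectional fit versus DMSO.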

Experiment [6] in a line: APR_HepG2_MitoMass_24hr: Apredica 24-hour HepG2 Assay for Mitochondrial Mass (AID 2282912). Conditions: high-content imaging, actives raise or lower the signal. Put shortly:
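Mitochondrial mass is read as MitoTracker Red fluorescence intensity from automated imaging, with bidirectional curve fitting relative to DMSO. HepG2 cells received compound (0.39–200 uM, 0.5% DMSO final) for 24 hr and were dye-loaded (250 nM, 30 min) before formaldehyde fixation.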

Experiment [7] in a line: APR_HepG2_p53Act_24hr: Apredica 24-hour HepG2 Assay for p53 Activation (AID 2282913).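 Further: p53 protein immunofluorescence averaged per cell in HepG2 with Hoechst nuclei.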 As to conditions: high-content imaging, actives raise or lower the signal. Put shortly: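 HepG2 cells exposed 24 h to compounds at 0.39–200 uM in duplicate, 0.5% v/v DMSO final; fixed, permeabilized, stained with anti-p53 antibody and Hoechst 33342; fluorescence imaging; bidirectional curve fit versus DMSO.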

Experiment [8] can be described thus: APR_HepG2_CellCycleArrest_72hr: Apredica 72-hour HepG2 Assay for Cell Cycle Arrest (AID 2282914). Conditions: high-content imaging, actives raise or lower the signal. Put shortly: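 HepG2 cells exposed 72 h in duplicate to 0.39–200 uM compound, 0.5% DMSO final. Formaldehyde-fixed, Hoechst 33342-stained nuclei imaged at 20x, six fields per well; DNA content per valid cell quantified by cell-cycle image analysis, bidirectional fit versus DMSO.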

A short description of experiment [9]: APR_HepG2_CellLoss_72hr: Apredica 72-hour HepG2 Assay for Cell Loss (AID 2282915). Conditions: high-content imaging. Put shortly: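 HepG2 cells exposed 72 h to compound at 0.39–200 uM (10 concentrations, duplicate) in 0.5% DMSO. Fixed with 3.7% formaldehyde and Hoechst 33342-stained. Imaged at 20x; nuclear count gives cell number, fitted bidirectionally versus DMSO.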

Experiment [10] is described as follows: APR_HepG2_P-H2AX_72hr: Apredica 72-hour HepG2 Assay for H2AX Phosphorylation (AID 2282916).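 Further: phospho-histone H2A.x immunostain intensity per cell marking DNA damage.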 As to conditions: imaging, actives raise or lower the signal. Put shortly: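 HepG2; cpd 0.39–200 uM ×10 conc, duplicates; 0.5% DMSO; 72 hr. Fix 3.7% formaldehyde 30 min RT, 0.5% Triton X-100 10 min. Anti-phospho-H2A.x 1:200 + Hoechst 2 ug/mL, 60 min RT; ArrayScan imaging.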

Experiment [11] can be described thus: APR_HepG2_MitoMembPot_72hr: Apredica 72-hour HepG2 Assay for Mitochondrial Membrane Potential (AID 2282917). Conditions: imaging, actives raise or lower the signal. Put shortly: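 HepG2 cells dosed 72 hr with compound at 0.39–200 uM in duplicate, 0.5% v/v DMSO final. Mitochondria stained with 250 nM MitoTracker Red CMXRos for 30 min before formaldehyde fixation, imaged by high-content fluorescence; bidirectional fit versus DMSO.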

Experiment [12] is described as follows: APR_HepG2_MitoticArrest_72hr: Apredica 72-hour HepG2 Assay for Mitotic Arrest (AID 2282918). Conditions: high-content imaging, actives raise or lower the signal. Put shortly:
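HepG2 cells treated 72 h at 0.39–200 uM, 0.5% DMSO final; formaldehyde-fixed, stained with Hoechst 33342 and phospho-histone H3 antibody, imaged by high-content fluorescence; bidirectional fit versus DMSO.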

The nature of experiment [13]: APR_HepG2_MicrotubuleCSK_72hr: Apredica 72-hour HepG2 Assay for Microtubule CSK Stabilty (AID 2282919). Conditions: HepG2 microtubule cytoskeleton, high-content imaging, actives raise or lower the signal. Put shortly: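 HepG2 cells were exposed 72 hr to compound at 0.39–200 uM in duplicate (0.5% DMSO final), then fixed and permeabilized. Alpha-tubulin immunofluorescence was imaged by high-content microscopy, with bidirectional fitting against DMSO and taxol as positive control.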

The nature of experiment [14]: APR_HepG2_P-H2AX_24hr: Apredica 24-hour HepG2 Assay for H2AX Phosphorylation (AID 2282920). As to conditions: high-content imaging, actives raise or lower the signal. Put shortly:
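HepG2 cells dosed 24 h at 0.39–200 uM (10 points, duplicate, 0.5% DMSO final). Formaldehyde-fixed and permeabilized, then immunostained for phospho-H2A.x with Hoechst. Fluorescence quantified by high-content imaging, fitted bidirectionally versus DMSO.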

Experiment [15] in a line: APR_HepG2_StressKinase_72hr: Apredica 72-hour HepG2 Assay for Stress Kinase (AID 2282921). As to conditions: HepG2 stress kinase (phospho-c-Jun) imaging, actives raise or lower the signal. Put shortly: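 Dose 0.39–200 uM (10 pts, duplicate), 0.5% DMSO; 72 h; fix 3.7% formaldehyde 30 min RT; Triton permeabilize; anti-phospho-c-Jun/Cy3 + Hoechst 60 min RT; image 20x; fit gain/loss vs DMSO.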

The nature of experiment [16]: APR_HepG2_StressKinase_24hr: Apredica 24-hour HepG2 Assay for Stress Kinase (AID 2282922). Conditions: HepG2 stress kinase (phospho-c-Jun) imaging, actives raise or lower the signal. Put shortly:
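HepG2 cells exposed 24 h to 0.39–200 uM compound in duplicate (0.5% v/v DMSO final). Cells fixed in 3.7% formaldehyde, permeabilized and immunostained for phospho-c-Jun; read by high-content fluorescence imaging, fitted bidirectionally against DMSO.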

A short description of experiment [17]: APR_HepG2_MitoMass_72hr: Apredica 72-hour HepG2 Assay for Mitochondrial Mass (AID 2282924).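 Further: MitoTracker Red CMXRos stain intensity per cell imaged as mitochondrial mass.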 Conditions: high-content imaging, actives raise or lower the signal. Put shortly: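 HepG2 cells dosed 72 hr at 0.39–200 uM (0.5% DMSO), in duplicate. MitoTracker Red CMXRos 250 nM loaded 30 min before formaldehyde fixation; high-content fluorescence imaging, bidirectional fit versus DMSO.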

Experiment [18] can be described thus: APR_HepG2_NuclearSize_72hr: Apredica 72-hour HepG2 Assay for Nuclear Size (AID 2282925). As to conditions: high-content imaging, actives raise or lower the signal. Put shortly: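 HepG2 cells dosed 72 h at 0.39–200 uM (10 concentrations, duplicate) in 0.5% v/v DMSO final. Fixed, Hoechst 33342-stained nuclei imaged; nuclear diameter measured by automated image analysis. Bidirectional fit versus DMSO.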

The nature of experiment [19]: ATG_CRE_CIS: Attagene CIS-FACTORIAL HepG2 Assay for human cAMP Responsive Element (CRE) binding protein 3 (AID 2282926). As to conditions: HepG2 CRE cis-reporter, Attagene multiplexed mRNA; actives raise or lower the signal. Put shortly:
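HepG2 cells transiently transfected with cis-element-driven multiple reporter transcription units; CRE reporter mRNA measured 24 h after dosing by RT-PCR, 6-FAM labelling, HpaI digestion and capillary electrophoresis. Bidirectional fit versus DMSO baseline.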

On to `COC(=O)c1cccc(C)c1S(=O)(=O)NC(=O)Nc1nc(OCC(F)(F)F)nc(N(C)C)n1`, for which the result in [1], in experiment [2], in [3], in experiment [4], in [5] and in [6] was inactive. In addition, the result in experiment [7], in [8], in experiment [9], in [10], in [12] and in [13] was inactive. For the same molecule, the molecule was called inactive in [14], in [15], in [16], in experiment [17], in experiment [18] and in experiment [19]. Further, the AC50 (as a rule, the midpoint of the concentration-response curve, whichever way the signal moves) in experiment [11] is 1.33 µM (active).

Take `CCN(Cc1c(F)cccc1Cl)c1c([N+](=O)[O-])cc(C(F)(F)F)cc1[N+](=O)[O-]`: the result in [1], in [2], in [3], in [4], in [5] and in experiment [6] was inactive. For the same molecule, the molecule was called inactive in experiment [7], in [8], in experiment [10], in [11], in experiment [12] and in experiment [14]. For the same molecule, the call in [15], in experiment [16], in experiment [17] and in experiment [18] was inactive. Also, the figures for the AC50 in [9] and in [13] were 33.5 µM (active) and 34.6 µM (active), respectively.

As to `COC(=O)c1c(Cl)nn(C)c1S(=O)(=O)NC(=O)Nc1nc(OC)cc(OC)n1`, the result in experiment [1], in experiment [2], in [3], in experiment [4], in experiment [5] and in [6] was inactive. The call in [7], in [8], in experiment [9], in experiment [10], in experiment [11] and in experiment [12] was inactive. The call in experiment [13], in experiment [14], in [15], in [16], in experiment [17] and in experiment [18] was inactive. In addition, the call in [19] was inactive.

On to `CCCCOCCOCCOCc1cc2c(cc1CCC)OCO2`, for which the outcome in experiment [1], in experiment [2], in [4], in experiment [5], in [6] and in [10] was inactive. The molecule was classed as inactive in [11], in experiment [12], in experiment [14], in experiment [15], in [16] and in [17]. Further, the result in experiment [18] and in [19] was inactive. For the same molecule, the AC50 was 70 µM (active) in experiment [3], 45 µM (active) in experiment [8], 85.8 µM (active) in experiment [9] and 78.1 µM (active) in [13].

With `COC(=O)c1ccc(CNS(C)(=O)=O)cc1S(=O)(=O)NC(=O)Nc1nc(OC)cc(OC)n1`, the molecule was called inactive in experiment [1], in experiment [2], in experiment [3], in experiment [4], in [5] and in experiment [6]. Moreover, the molecule was called inactive in experiment [7], in experiment [8], in experiment [9], in [10], in experiment [11] and in experiment [12]. Also, the outcome in experiment [13], in experiment [14], in experiment [15], in experiment [16], in experiment [17] and in experiment [18] was inactive. In experiment [19], the result was inactive.

For `O=C(Nc1ccc([N+](=O)[O-])cc1Cl)c1cc(Cl)ccc1O`, the outcome in experiment [1], in experiment [5], in experiment [10], in [15], in experiment [16] and in experiment [17] was inactive. The molecule was classed as inactive in experiment [18]. The AC50 in [2] was 0.332 µM (active); in experiment [3], 0.672 µM (active); in experiment [4], 0.784 µM (active); in [6], 2.63 µM (active); in [7], 1.49 µM (active); in experiment [8], 0.463 µM (active). The half-maximal activity concentration (AC50) was 0.331 µM (active) in experiment [9]; 1.06 µM (active) in experiment [11]; 0.238 µM (active) in [12]; 0.0444 µM (active) in experiment [13]; 1.8 µM (active) in [14].

On to `CCCCOC(=O)C(C)Oc1ccc(Oc2ccc(C(F)(F)F)cn2)cc1` (configuration not stated), for which the molecule was called inactive in experiment [1], in experiment [2], in experiment [3], in experiment [4], in experiment [5] and in experiment [6]. For the same molecule, the molecule was called inactive in [7], in experiment [8], in experiment [9], in experiment [10], in experiment [12] and in [13]. For the same molecule, the outcome in experiment [14], in experiment [15], in experiment [16], in [17], in experiment [18] and in [19] was inactive. In addition, the half-maximal activity concentration (AC50) in experiment [11] is 34.9 µM (active).

For the molecule `N#CSCSc1nc2ccccc2s1`, the result in experiment [1], in experiment [3], in [4], in experiment [5], in [6] and in experiment [8] was inactive. Also, the result in experiment [10], in [12], in experiment [13], in experiment [14], in experiment [15] and in experiment [16] was inactive. Moreover, the result in [17] and in [18] was inactive. Besides, the AC50 in [2] was 42.9 µM (active); in experiment [9], 10 µM (active); in [11], 25.2 µM (active).
